Results as given in PubChem BioAssay AID1159580 (chemical genetic matrix, 2015).
Values joined by “and” are separate entries in the source; they are usually repeats but may differ in a detail not shown here. Equal values may be shown once. Among all 5,500 compounds or so, about 2,000 (36%) were called active. Not shown: some 18% with an inconclusive outcome. Rule as the data show it: active = normalized growth mostly below about 0.91 (no sharp cut-off); inconclusive = no clear call, values can overlap the other calls; inactive = mostly above about 0.92. The list shows a part of the results.

Experiment: chemical genetic growth profiling, strain panel (AID 1159580);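 also: tested at 20 µM; growth read once vehicle control cultures reached saturation at 30 °C; 1 = growth at the plate median or of vehicle wells; lower values mean less growth of the strain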
Conditions: S. cerevisiae deletion strains, growth OD

Measured: normalized growth

CN(C)CCCN1c2ccccc2Sc2ccccc21
inactive: locus YAL013W, strain DEP1, active compounds read low 0.988 and 0.967 | locus YAL021C, strain ccr4, active compounds read low 0.92 | locus YAL026C, strain drs2, active compounds read low 0.936 | locus YAL030W, strain snc1, active compounds read low 1.01 | locus YAL040C, strain CLN3, active compounds read low 0.964 | locus YBL061C, strain skt5, active compounds read low 1 | locus YBR009C, strain hhf1, active compounds read low 0.985 | locus YBR021W, strain FUR4, active compounds read low 0.961 | locus YBR023C, strain chs3, active compounds read low 1 | locus YBR171W, strain sec66, active compounds read low 0.996 | locus YBR229C, strain ROT2, active compounds read low 0.999 | locus YBR231C, strain swc5, active compounds read low 1.03 | locus YBR279W, strain paf1, active compounds read low 0.977 | locus YCL011C, strain gbp2, active compounds read low 0.996 | locus YCL016C, strain dcc1, active compounds read low 1.01 | locus YCL029C, strain bik1, active compounds read low 1.02 | locus YCL061C, strain MRC1 (second series), active compounds read low 0.983 | locus YCL061C, strain MRC1, active compounds read low 0.993 | locus YCL069W, strain vba3, active compounds read low 0.978 | locus YCR088W, strain abp1, active compounds read low 0.984 | locus YDL005C, strain med2, active compounds read low 1.03 | locus YDL035C, strain GPR1, active compounds read low 1.02 | locus YDL040C, strain nat1, active compounds read low 1 | locus YDL074C, strain BRE1, active compounds read low 1.01 | locus YDL101C, strain DUN1, active compounds read low 1.03 | locus YDL134C, strain PPH21, active compounds read low 1.01 | locus YDL185W, strain tfp1, active compounds read low 1.01 | locus YDL192W, strain arf1, active compounds read low 1.02 | locus YDR001C, strain nth1, active compounds read low 0.985 | locus YDR069C, strain doa4, active compounds read low 0.94 | locus YDR101C, strain arx1, active compounds read low 1.01 | locus YDR137W, strain rgp1, active compounds read low 1.13 | locus YDR150W, strain NUM1, active compounds read low 1.01 | locus YDR159W, strain sac3, active compounds read low 0.984 | locus YDR162C, strain NBP2, active compounds read low 1 | locus YDR195W, strain ref2 1.07 | locus YDR297W, strain sur2, active compounds read low 1.01 | locus YDR318W, strain mcm21, active compounds read low 1.02 | locus YDR334W, strain swr1, active compounds read low 0.95 | locus YDR335W, strain msn5, active compounds read low 0.994 | locus YDR363W, strain ESC2, active compounds read low 0.976 | locus YDR388W, active compounds read low 1.01 | locus YDR392W, strain spt3, active compounds read low 1.09 | locus YDR502C, strain sam2, active compounds read low 1.01 | locus YEL003W, strain gim4, active compounds read low 0.994 | locus YEL037C, strain rad23, active compounds read low 0.976 | locus YEL061C, strain CIN8 (second series), active compounds read low 0.96 | locus YEL061C, strain CIN8, active compounds read low 1 | locus YER002W, strain NOP16, active compounds read low 0.988 | locus YER015W, strain faa2, active compounds read low 0.991 | locus YER016W, strain bim1, active compounds read low 0.986 | locus YER110C, active compounds read low 1.02 | locus YER111C, strain swi4, active compounds read low 0.973 | locus YER155C, strain BEM2 (second series), active compounds read low 1.01 | locus YER155C, strain BEM2, active compounds read low 1 | locus YER167W, strain BCK2, active compounds read low 1.01 | locus YFR010W, strain ubp6, active compounds read low 0.92 | locus YGL078C, strain dbp3, active compounds read low 1.01 | locus YGL086W, strain mad1, active compounds read low 1.02 | locus YGL167C, strain pmr1, active compounds read low 0.981 | locus YGL173C, strain kem1, active compounds read low 0.981 | locus YGL227W, strain vid30, active compounds read low 0.996 | locus YGL240W, strain doc1, active compounds read low 1.04 | locus YGL248W, strain PDE1, active compounds read low 1 | locus YGL253W, strain hxk2, active compounds read low 0.994 | locus YGR078C, strain PAC10, active compounds read low 1.01 | locus YGR135W, strain pre9, active compounds read low 0.993 | locus YGR229C, strain SMI1, active compounds read low 0.971 | locus YGR252W, strain gcn5, active compounds read low 0.975 | locus YHR013C, strain ard1, active compounds read low 0.964 | locus YHR027C, strain rpn1, active compounds read low 0.989 | locus YHR030C, strain SLT2, active compounds read low 1 and 1.01 | locus YHR079C, strain IRE1 (second series), active compounds read low 1.01 | locus YHR079C, strain IRE1, active compounds read low 1.01 | locus YHR094C, strain hxt1, active compounds read low 1.01 | locus YHR129C, strain ARP1, active compounds read low 1.02 | locus YHR142W, strain chs7, active compounds read low 1.01 | locus YHR200W, strain rpn10, active compounds read low 1.02 | locus YIL066C, strain RNR3, active compounds read low 1 | locus YIL073C, strain SPO22, active compounds read low 1.02 | locus YIL125W, strain kgd1, active compounds read low 1.01 | locus YIR030C, strain dcg1, active compounds read low 1.02 | locus YJL092W, strain hpr5, active compounds read low 0.989 | locus YJL095W, strain BCK1 (second series), active compounds read low 1 | locus YJL095W, strain BCK1, active compounds read low 0.987 and 1.02 | locus YJL115W, strain asf1, active compounds read low 0.975 | locus YJL129C, strain trk1, active compounds read low 1.01 | locus YJL134W, strain LCB3, active compounds read low 1 | locus YJL154C, strain vps35, active compounds read low 0.977 | locus YJL164C, strain tpk1, active compounds read low 0.992 | locus YJL166W, strain qcr8, active compounds read low 0.995 | locus YJL168C, strain set2, active compounds read low 1.02 | locus YJL187C, strain SWE1 (second series), active compounds read low 1 | locus YJR043C, strain POL32, active compounds read low 1.02 | locus YJR066W, strain TOR1, active compounds read low 0.963
